# Assay results as given in PubChem BioAssay (NCI).
# The panel holds about 79,000 compounds, 15% with a hit somewhere; the sample as a whole holds those more often. Activity calls are given as the source filed them. No stated cut-off is given here; in the data, active means growth inhibition above about 70%; inactive means the rest.
# Assay: NCI Yeast Anticancer Drug Screen. Data for the rad50 strain (AID 155);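 further: 0% = growth of vehicle-only cultures of the same strain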
# Settings: S. cerevisiae rad50 strain growth inhibition; at 50.0 µM; active compounds read high
# Procedure, shortened: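 Growth of the mutant yeast was measured after compound exposure and referenced to vehicle-treated cultures.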
row,SMILES,growth inhibition
1,NC(=O)NC(=O)N/N=C/c1ccc([N+](=O)[O-])o1,74.8% (active)
2,O=[N+]([O-])/C=C\c1csc2ccccc12,99.2% (active)
3,O=[N+]([O-])c1ccc2c(c1)CCc1ccccc1-2,52.6% (inactive)
4,CC1=C(C)CC2C(=O)C(C(O)CC(C)C)=CC(=O)C2C1 (stereo not given),97.8% (active)
5,CCC(=O)OC1CCC(C2CCCCC2)CC1 (stereo not given),-4.95% (inactive)
6,Cc1cc(C2C(O)C(c3cc(C)on3)C2(C)O)no1 (stereo not given),72.2% (active)
7,CC(C)C(Sc1nc(-c2ccccc2)c(-c2ccccc2)[nH]1)C(=O)NN (stereo not given),90.2% (active)
8,C/C(=N\NC(=O)N/N=C(\C)c1ccccn1)c1ccccn1,-6.55% (inactive)
9,COC(=O)CCCCCCCCCCC(=O)O,2.45% (inactive)
10,CCCCCCCCCCCCNC(=O)C[n+]1cccc(C(N)=O)c1,79% (active)
11,Nc1ccccc1N=Cc1ccccc1O,66.2% (inactive)
12,N#Cc1c(-c2ccc(Cl)cc2)c2c(n(C3OC(CO)C(O)C(O)C3O)c1=S)CCCC2 (stereo not given),9.95% (inactive)
13,CC(C)(C)CC(C)(C)N[P+](NC(C)(C)CC(C)(C)C)(NC(C)(C)CC(C)(C)C)NC(C)(C)CC(C)(C)C,83.2% (active)
14,CC(=O)OC1C(OC(C)=O)C2C(C)CC3OC(=O)C(C)C3CC2(C)C1OC(C)=O (stereo not given),78.2% (active)
15,NNC(=O)c1ccc(N)cc1O,-13.6% (inactive)
16,Nc1ccc2c(c1)C(=O)c1ccccc1-2,68.2% (inactive)
17,Cc1cn(C(C#N)=C(C#N)C#N)c2ccccc12,14.4% (inactive)
18,FC(F)(F)COP1(OCC(F)(F)F)=NP(OCC(F)(F)F)(OCC(F)(F)F)=NP(c2ccccc2)(c2ccccc2)=N1,25.9% (inactive)
19,O=c1oc(-c2ccccc2Br)ns1,98.8% (active)
20,CC(=O)N1C(C(=O)NNc2ccccc2)CSC1c1ccccc1 (stereo not given),38.1% (inactive)

row,SMILES,growth inhibition
1,O=[N+]([O-])/C=C/c1cc2c(ccc3ccccc32)[nH]1,82.7% (active)
2,CN(C)CCCC1(c2ccccc2)SC(C)(C)c2ccc(Cl)cc21 (stereo not given),15.3% (inactive)
3,O=c1[nH]c2ccccc2c2oc3ccccc3c12,63.5% (inactive)
4,O=C(c1ccccc1)c1cn(/N=C\c2ccccc2)c(=O)nc1-c1ccccc1,88.5% (active)
5,Cc1ccc(S(=O)(=O)OCCc2ccc(Cl)cc2)cc1,-19.6% (inactive)
6,COC(=O)CC1(O)c2cc(OC)c3cccc(OC)c3c2CCC1(C)C(=O)OC (stereo not given),92.9% (active)
7,CC(C)CC(NC(=O)SCc1ccccc1)C(=O)O (stereo not given),3.35% (inactive)
8,COc1ccc(/C=C/c2ccnc3ccccc23)cc1,90.3% (active)
9,N#CC1=C(N)OC(/C=C/c2ccccc2)=C(C#N)C1c1ccccc1 (stereo not given),90.2% (active)
10,COc1ccc(C(=O)C(CN2CCOCC2)CN2CCOCC2)cc1,96.2% (active)
11,N/N=C(/N)SCCCCCCCCCCS/C(N)=N/N,21.4% (inactive)
12,OC(CBr)C[n+]1cccc2cc(Cl)ccc21 (stereo not given),-40% (inactive)
13,O=C(O)C1C(C(=O)Nc2ccc3c(c2)Cc2ccccc2-3)C2(Cl)C(Cl)=C(Cl)C1(Cl)C2(Cl)Cl (stereo not given),98.4% (active)
14,CSc1nc(COC(=O)NC(C)C)c(COC(=O)NC(C)C)n1-c1ccccc1,-17.1% (inactive)
15,CC(C)C[NH-].CC(C)C[NH-].[Cl][Pt+2]([Cl])([Cl])[Cl],85.2% (active)
16,c1ccc(N=c2sc3ccccc3sc2=Nc2ccccc2)cc1,51% (inactive)
17,[Cl-].[La+3].[O-]/N=C(\c1ccccc1)c1ccccn1.[O-]/N=C(\c1ccccc1)c1ccccn1.[O-]/N=C(\c1ccccc1)c1ccccn1,63.3% (inactive)
18,Clc1ccc(SSN2CCCCC2)cc1,89% (active)
19,CCC(O)C(O)(c1ccccc1)c1nc2ccccc2s1 (stereo not given),6.75% (inactive)
20,ONC(=Nc1cccc2ccccc12)C(=Nc1cccc2ccccc12)NO,33.9% (inactive)

# Assay: NCI Yeast Anticancer Drug Screen. Data for the mec2-1 strain (AID 157)
# Settings: S. cerevisiae mec2-1 strain, at 5.0 µM (retest, dose inferred, filed as 0.5), active compounds read high
# Procedure, shortened: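 Growth inhibition is read against vehicle-treated controls after compound exposure of the mec2-1 yeast strain, which is defective in DNA damage repair or cell cycle control.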
row,SMILES,growth inhibition
1,NC(=O)NC(=O)N/N=C/c1ccc([N+](=O)[O-])o1,1% (inactive)
2,O=[N+]([O-])/C=C\c1csc2ccccc12,96% (active)
3,O=[N+]([O-])c1ccc2c(c1)CCc1ccccc1-2,-18% (inactive)
4,CC1=C(C)CC2C(=O)C(C(O)CC(C)C)=CC(=O)C2C1 (stereo not given),-5% (inactive)
5,CCC(=O)OC1CCC(C2CCCCC2)CC1 (stereo not given),1% (inactive)
6,Cc1cc(C2C(O)C(c3cc(C)on3)C2(C)O)no1 (stereo not given),-12% (inactive)
7,CC(C)C(Sc1nc(-c2ccccc2)c(-c2ccccc2)[nH]1)C(=O)NN (stereo not given),-36% (inactive)
8,C/C(=N\NC(=O)N/N=C(\C)c1ccccn1)c1ccccn1,-18% (inactive)
9,COC(=O)CCCCCCCCCCC(=O)O,-1% (inactive)
10,CCCCCCCCCCCCNC(=O)C[n+]1cccc(C(N)=O)c1,-3% (inactive)
11,Nc1ccccc1N=Cc1ccccc1O,-4% (inactive)
12,N#Cc1c(-c2ccc(Cl)cc2)c2c(n(C3OC(CO)C(O)C(O)C3O)c1=S)CCCC2 (stereo not given),-2% (inactive)
13,CC(C)(C)CC(C)(C)N[P+](NC(C)(C)CC(C)(C)C)(NC(C)(C)CC(C)(C)C)NC(C)(C)CC(C)(C)C,97% (active)
14,CC(=O)OC1C(OC(C)=O)C2C(C)CC3OC(=O)C(C)C3CC2(C)C1OC(C)=O (stereo not given),2% (inactive)
15,NNC(=O)c1ccc(N)cc1O,-3% (inactive)
16,Nc1ccc2c(c1)C(=O)c1ccccc1-2,3% (inactive)
17,Cc1cn(C(C#N)=C(C#N)C#N)c2ccccc12,6% (inactive)
18,FC(F)(F)COP1(OCC(F)(F)F)=NP(OCC(F)(F)F)(OCC(F)(F)F)=NP(c2ccccc2)(c2ccccc2)=N1,-1% (inactive)
19,O=c1oc(-c2ccccc2Br)ns1,3% (inactive)
20,CC(=O)N1C(C(=O)NNc2ccccc2)CSC1c1ccccc1 (stereo not given),40% (inactive)

row,SMILES,growth inhibition
1,O=[N+]([O-])/C=C/c1cc2c(ccc3ccccc32)[nH]1,94% (active)
2,CN(C)CCCC1(c2ccccc2)SC(C)(C)c2ccc(Cl)cc21 (stereo not given),-4% (inactive)
3,O=c1[nH]c2ccccc2c2oc3ccccc3c12,-10% (inactive)
4,O=C(c1ccccc1)c1cn(/N=C\c2ccccc2)c(=O)nc1-c1ccccc1,-13% (inactive)
5,Cc1ccc(S(=O)(=O)OCCc2ccc(Cl)cc2)cc1,-11% (inactive)
6,COC(=O)CC1(O)c2cc(OC)c3cccc(OC)c3c2CCC1(C)C(=O)OC (stereo not given),91% (active)
7,CC(C)CC(NC(=O)SCc1ccccc1)C(=O)O (stereo not given),-12% (inactive)
8,COc1ccc(/C=C/c2ccnc3ccccc23)cc1,20% (inactive)
9,N#CC1=C(N)OC(/C=C/c2ccccc2)=C(C#N)C1c1ccccc1 (stereo not given),25% (inactive)
10,COc1ccc(C(=O)C(CN2CCOCC2)CN2CCOCC2)cc1,20% (inactive)
11,N/N=C(/N)SCCCCCCCCCCS/C(N)=N/N,-4% (inactive)
12,OC(CBr)C[n+]1cccc2cc(Cl)ccc21 (stereo not given),1% (inactive)
13,O=C(O)C1C(C(=O)Nc2ccc3c(c2)Cc2ccccc2-3)C2(Cl)C(Cl)=C(Cl)C1(Cl)C2(Cl)Cl (stereo not given),27% (inactive)
14,CSc1nc(COC(=O)NC(C)C)c(COC(=O)NC(C)C)n1-c1ccccc1,23% (inactive)
15,CC(C)C[NH-].CC(C)C[NH-].[Cl][Pt+2]([Cl])([Cl])[Cl],46% (inactive)
16,c1ccc(N=c2sc3ccccc3sc2=Nc2ccccc2)cc1,56% (inactive)
17,[Cl-].[La+3].[O-]/N=C(\c1ccccc1)c1ccccn1.[O-]/N=C(\c1ccccc1)c1ccccn1.[O-]/N=C(\c1ccccc1)c1ccccn1,25% (inactive)
18,Clc1ccc(SSN2CCCCC2)cc1,-1% (inactive)
19,CCC(O)C(O)(c1ccccc1)c1nc2ccccc2s1 (stereo not given),5% (inactive)
20,ONC(=Nc1cccc2ccccc12)C(=Nc1cccc2ccccc12)NO,-8% (inactive)
